Out of some 1,300 compounds screened, about 750 (58%) were called active. The list shows a part of the results. Unmarked numbers belong to inactive results.

A word on the inhibition: it is the drop in the measured response relative to a control, in per cent.

In this test the target is Sulfhydryl oxidase 1 (Homo sapiens) (UniProt O00391). Description: QSOX1 enzyme inhibitors, primary screen, biochemical, ROS-Glo H2O2 luminescence, HTS (AID 1347418). Conditions: recombinant QSOX1, ROS-Glo H2O2 luminescence, at 12.5 µM, stronger effect = higher value; active = any value above zero unless noted.
Chain of Sulfhydryl oxidase 1 (Homo sapiens) (O00391 whole entry, looked up): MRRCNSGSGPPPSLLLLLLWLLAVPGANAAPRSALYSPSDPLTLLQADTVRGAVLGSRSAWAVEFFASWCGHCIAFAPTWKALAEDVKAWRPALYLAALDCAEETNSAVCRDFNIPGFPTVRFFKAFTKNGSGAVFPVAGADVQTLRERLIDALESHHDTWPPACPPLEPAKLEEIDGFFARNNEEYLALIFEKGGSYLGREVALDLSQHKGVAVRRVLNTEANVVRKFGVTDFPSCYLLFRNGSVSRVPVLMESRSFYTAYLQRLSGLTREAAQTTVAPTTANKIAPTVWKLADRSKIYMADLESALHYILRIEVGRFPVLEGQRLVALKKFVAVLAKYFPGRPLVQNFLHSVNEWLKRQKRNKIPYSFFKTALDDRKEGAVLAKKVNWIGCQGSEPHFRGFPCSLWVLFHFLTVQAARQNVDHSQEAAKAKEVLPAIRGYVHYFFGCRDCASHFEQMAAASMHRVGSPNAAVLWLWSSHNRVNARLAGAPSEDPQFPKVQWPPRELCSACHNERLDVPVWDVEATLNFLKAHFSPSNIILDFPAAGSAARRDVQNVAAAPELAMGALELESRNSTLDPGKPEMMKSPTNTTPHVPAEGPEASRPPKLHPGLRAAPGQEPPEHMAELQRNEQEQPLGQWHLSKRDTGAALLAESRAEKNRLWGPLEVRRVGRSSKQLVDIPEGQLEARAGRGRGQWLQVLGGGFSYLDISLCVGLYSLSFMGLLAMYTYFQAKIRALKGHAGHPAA
Turning to `CCN(CCCl)Cc1ccccc1Br`, the inhibition was 1.5% (active).
The same measure for `CCCn1c(=O)c2[nH]c(C3CCCC3)nc2n(CCCOC(=O)c2ccc(S(=O)(=O)F)cc2)c1=O`: -1.3%.
Regarding `NC1CC1c1ccccc1` (configuration not stated), the inhibition is -0.7%.
For `N[C@@]1(C(=O)O)CC[C@@H](C(=O)O)C1`, the inhibition was -1.7%.
The same measure for `NC(CCP(=O)(O)O)C(=O)O` (configuration not stated): 2.8% (active); for `NC(=O)c1cc(N2CC2)c([N+](=O)[O-])cc1[N+](=O)[O-]`: -2.6%.
The same measure for `CC(NC(C)(C)C)C(=O)c1cccc(Cl)c1` (configuration not stated): 0.7% [setting not given] (active); for `C=CCN(C1=NCCN1)c1c(Cl)cccc1Cl`: -6.5%; for `CC[C@@H](CO)NC(=O)[C@@H]1C=C2c3cccc4[nH]cc(c34)C[C@H]2N(C)C1`: 6.3% [setting not given] (active).
As for `COc1ccc2c(c1)C13CCCCC1C(C2)N(C)CC3` (configuration not stated), the inhibition is -2.3% [setting not given].
Next, `CN1CCc2cc(O)cc3c2[C@H]1Cc1ccc(O)c(O)c1-3`: 25.4% (active).
The same measure for `C=CCN1CC[C@]23c4c5ccc(O)c4O[C@@H]2/C(=N/N=C2\CC[C@@]4(O)C6Cc7ccc(O)c8c7[C@@]4(CCN6CC=C)[C@@H]2O8)CC[C@@]3(O)C1C5`: 1.8% (active); for `C=CCN1CCC23c4c5ccc(O)c4O[C@H]2C(=O)CC[C@@]3(O)C1C5` (some centres not stated): 3.2% [setting not given] (active); for `CCCCCCCCCCCCCC(=O)O[C@@H]1[C@@H](C)[C@@]2(O)[C@@H](C=C(CO)C[C@@]3(O)C(=O)C(C)=C[C@@H]23)C2C(C)(C)[C@@]21OC(C)=O` (some centres not stated): 1.1% (active).
As for `CC(C)NP(=O)(NC(C)C)OP(=O)(NC(C)C)NC(C)C`, the inhibition was 10.1% (active).
The same measure for `NCCc1ccc(S(=O)(=O)F)cc1`: 5.8% (active); for `COc1ccc2[nH]c3c(c2c1)CCNC3`: 0.8% (active); for `c1ccc(C2(c3ccccc3)CC2C2=NCCN2)cc1` (configuration not stated): -0.8%.
Consider `NC(=O)CN1CCCC1=O`, for which the inhibition was 2.9% [setting not given] (active).
Next, `c1ccc2cc(CC3=NCCN3)ccc2c1`: -1.3% [setting not given].
The same measure for `NC(Cc1ccc(N(CCCl)CCCl)cc1)C(=O)O` (configuration not stated): 32.1% (active); for `CNCCc1c[nH]c2ccc(O)cc12`: 9.6% [setting not given] (active).
The same measure for `CC(N)Cc1c[nH]c2ccc(OCc3cccs3)cc12` (configuration not stated): 0.1% [setting not given] (active); for `C=CCN1CC[C@]23c4c5ccc(O)c4O[C@H]2/C(=N/NC(=O)c2ccccc2)CC[C@@]3(O)[C@H]1C5`: -0.4% [setting not given].
For the compound `CCC1(C2=NCCN2)Cc2ccccc2O1` (configuration not stated), the inhibition was -2.6%.
Next, `CN1C(=O)CCS(=O)(=O)C1c1ccc(Cl)cc1` (configuration not stated): 4.6% (active); `COc1ccc2c(c1O)-c1cccc3c1[C@@H](C2)N(C)CC3`: 3.5% (active); `CO[C@H]1CC=C2CCN3CCC4=C(CC(=O)OC4)[C@]23C1`: 0.6% (active).
For `CC(C)[C@H]1CN[C@H](C(=O)O)[C@H]1CC(=O)O`, the inhibition was 0.8% (active).
The same measure for `CCS(=O)(=O)Nc1cccc(C(=C2CCCCC2)c2cnc[nH]2)c1`: 1.9% (active); for `O=c1[nH]c2ccccc2n1C1CCN(CCCC(c2ccc(F)cc2)c2ccc(F)cc2)CC1`: 4.6% [setting not given] (active).
Next, `CP(=O)(O)C1=CCNCC1`: 0.8% (active).
Next, `CS(=N)(=O)CC[C@H](N)C(=O)O` (some centres not stated): 2% (active).
On to `C=CCN1CCc2cccc3c2[C@H]1Cc1ccc(O)c(O)c1-3`, for which the inhibition is 23.6% (active).
The same measure for `CCCN(CCC)C1CCc2cccc(O)c2C1` (configuration not stated): -7.7%.
The same measure for `Cc1ncc(CNC(=O)N(CCCl)N=O)c(N)n1`: -0.8%; for `NCCc1c[nH]c2ccc(O)cc12`: 23.8% (active).

Source of the values: PubChem BioAssay AID1347418 (Sanford-Burnham Center for Chemical Genomics, 2020).
